Experimental data: PubChem BioAssay AID1508600 (Functional Genomics Laboratory (NCATS/FGL), 2020)
Among all 53,000 sequences or so, about 3,700 (7%) were called active. This excerpt belongs to a sample that is enriched for actives. Values without a mark were called inactive.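 Rule for the calls: active = gene knockdowns whose robust z-score for IL-1 alpha signal is at least 2 or at most -2, so actives lie on both sides; inactive = the rest.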

Test: Components of the Cytosolic LPS Sensing Pathway: Gene Identification via Genome-wide siRNA Screen
Details: RAW264.7 macrophages, IL-1a HTRF, actives lie on both sides, screened at 100 nM (by protocol), cells primed 5 h with Pam3CSK4 first
Text: Non-canonical inflammasome activation by cytosolic LPS is a critical component of the host response to Gram-negative bacterial infection, however we lack a comprehensive understanding of the cellular processes that control this pathway. Here we describe a genome-wide siRNA screen to identify genes regulating the mouse macrophage IL-1 alpha response to cytosolic LPS.
RAW264.7 cells were maintained in complete DMEM media, comprising DMEM with 4.5 g/L glucose, 10% FBS (Gemini Bio-Products, West Sacramento, CA), 2 mM Glutamine (Lonza) and 20 mM HEPES (Lonza), hereafter complete DMEM.
The RNAi screen was conducted in 384-well format using the Ambion Silencer Mouse Genome siRNA Library (#4391425), which consists of three unique, nonoverlapping, nonpooled siRNAs for each of 17,000 gene targets. siRNA reagents ([…]) were stamped into 384-well white flat-bottom microplates (Corning, 3570) using a Velocity11 VPrep liquid handling system (Agilent) integrated into a BioCel robotic platform (Agilent) in columns 1-22, leaving columns 23-24 empty for negative (Ambion, Negative control #1) and positive (mouse Casp4) controls, respectively. The median value of each plate's negative control column was used to normalize sample wells, and the positive control was used to assess transfection efficiency and assay performance.
Lipofectamine RNAiMAX Transfection Reagent ([…]; Invitrogen) was added in […] serum-free, antibiotic-free media to plate wells using a Thermo Scientific Matrix WellMate and Microplate Stacker. Plates were incubated for 45 min at room temperature to allow for the sufficient formation of siRNA-lipid complexes. Cells were seeded at a density of 1x10^4 cells per well in 20 microL media containing 20% (vol/vol) FBS without antibiotics. The final concentration of siRNA in each well was 100 nM. Cells were cultured for 48h at 37 degrees C in 5% CO2 before addition of […] of TLR ligand Pam3CSK4 for 5 hours. The medium was then removed, replaced with […] growth media and cell were transfected with […] of LipidA and TransIT-TKO (Mirus) for 24 hour. At the end of the LipidA treatment, […] of supernatant was transferred to a 384 Greiner Bio-one non-binding low volume plate and […] of IL-1a HTRF reagent (Cisbio, 62MIL1APEH) was added and incubated at room temperature overnight. The plates were read on an EnVision plate reader (PerkinElmer). Cell viability was measured by adding 20ul Cell Titer Glo to the original plate and running a luminescence read on the EnVision. The quantified IL-1a signal for each siRNA gene-targeted well was divided by the median of the negative control wells and multiplied by 100 to achieve a negative control normalized value for each well/siRNA. This normalized value was then used to generate a robust z-score by first taking the log of each value and then by subtracting the median and dividing by the […].

In the case of GGUUCAGAUGGGAAAAAGGTT against Khdrbs2, the z-score was -2.41 (active).
With GGAGGAUGGUGCCAACAUUTT against Psmc3 the z-score was -2.02 (active).
For “CGAGCUUAUGCUGAAACCATT against 3830417A13Rik”, the z-score was -2.45 (active).
In the case of GGAUAUGCAGUGGAACUAUTT against Heph, the z-score was -2.13 (active).
In the case of GCAGGGUACUGGCUAAAUATT against Cd40, the z-score was 2.93 (active).
With GCUACACCGUAACAUGCUATT against Zer1 the z-score was 2.19 (active).
In the case of GGAGGAAUUCAUUAGAAACTT against Psmc1, the z-score was -2.04 (active).
With GCAAGACCCAAGAGUUACATT against Soat2 the z-score was -2.07 (active).
With GGCACCAUCUAUUAUUUUCTT against Psmc3 the z-score was -2.45 (active).
With GGAAUGUUACAUUUCAGUUTT against Adam1a the z-score was 2.15 (active).
With CCUGUGAAAUACCAGCGUGTT against Rsl24d1 the z-score was 2.05 (active).
In the case of GACUUCGGACAAAUGGUGCTT against Lce1f, the z-score was 2.27 (active).
For GGAAUUAAAUGAACCCAGATT against Arhgap8, the z-score was 2.48 (active).
With GCACGAUGUCUCAGCUCUATT against Nipal3 the z-score was -2.89 (active).
For GGAGCAUCUAUGAUUACAATT against Iqcg, the z-score was 3.24 (active).
For GCUCAUGUCAGGAGAGAGUTT against Ocel1, the z-score was -2.41 (active).
With UCCUCCUGUCUUACGUACGTT against Prlhr the z-score was 2.05 (active).
With GGUAUAUGGUGGGAACUUUTT against Bnipl the z-score was 2.04 (active).
For GGAAGCAGGGCAGCUUAUUTT against Hbq1a, the z-score was -2.22 (active).
With CCUCAAAUUAUUGUUGGCATT against Ppip5k1 the z-score was -2.07 (active).
In the case of GCUACUAUGUGCCUGUGACTT against Oc90, the z-score was -2.21 (active).

Going from GGAGAACCCUUAUGUGACATT against Pik3ca to GGUAAAAACUUUCCUUUAGTT against Prph2, the z-score rises from -1.91 to 1.48.

First: GGAAUGCAAAAAACUCUGGTT against Gzmg
Second: GGCCUGAGUAUAAAGUUAGTT against Wbp2
The z-score of the first is lower: 0.906 for the first, 1.6 for the second.

Compared with GGAUGAAUAAGGACAGAUUTT against Phospho2, GGUUACGUGUUUGUAUCUATT against Higd1a is lower in z-score: 0.335 for the first, -0.395 for the second.

Going from GGCUCUUGAAAAAAACCCATT against Utp11 to GGUGACUAGGAAGAACACGTT against Tmem9b, the z-score rises from 0.441 to 1.99.

Going from GUACCUGAACUCAACUGAGTT against Ffar2 to CCCAGAAGAGGUUACAUUUTT against Cd200r4, the z-score rises from -0.0572 to 0.0312.

First: GGGAUCAGAGAUAUAGCCATT against Vmn1r192
Second: GGACAGAUUUUCACCAUUCTT against Slc1a4
The z-score of the first is lower: -1.74 for the first, -0.593 for the second.

First: GGUGAAGCAUCAGUGACAATT against Ubxn4
Second: UUUCAAUCUGUAGCUUUCCTT against Krt86
The z-score of the first is higher: 0.734 for the first, 0.071 for the second.

Going from GCUAUGUAAGACAUUUAACTT against Ccdc162 to CGUUUAUUGUAACCAGAAUTT against Fam168b, the z-score falls from 1.6 to 0.263.

First: GGCUUUCCUCCAGAUAAACTT against Il6st
Second: GCGACGAGAAGAAUCUGCUTT against Mtcl1
The z-score of the first is lower: -0.856 for the first, -0.641 for the second.

First: CCGUGGAGUAACAAGUAUGTT against Capzb
Second: CGAUCUAGUCCGCCAUUACTT against Lck
The z-score of the first is higher: -1.07 for the first, -1.3 for the second.

First: GCGAAGGAAUUUAAGGACCTT against Tmod1
Second: CCAAUGAUAGACUUUAUACTT against Adgrv1
The z-score of the first is higher: 0.836 for the first, -0.252 for the second.

Going from GCAGUUCACGCAGUGGAAGTT against Fam25c to UCAUAGCAGAGAUUAGAAUTT against Hsfy2, the z-score falls from 1.3 to -0.951.

Going from CCUCAGGUUAUUGAAUAUUTT against Rapgef6 to GGACAAAACGUGCAAUAUGTT against Pkdcc, the z-score falls from 0.502 to -0.188.

Compared with GCAGAUUGCUCAGAUUACCTT against Brip1, GGUUCUUCGGCUUAUGUUGTT against Rgs7bp is higher in z-score: 0.407 for the first, 0.537 for the second.

Going from GGACAAAAUAAUGCUUUCUTT against Cnnm1 to “CCCGUAUCUUUUUAGCUAATT against A630038E17Rik”, the z-score rises from 0.0436 to 0.35.

Going from GCCAAACUAUCAGAGAUGGTT against Slc38a7 to GGAUUAUGGUACCAAGCGCTT against Umps, the z-score rises from 0.0528 to 1.21.

Compared with CCUAAUUGAAAUCAGCAGUTT against Hip1r, GGCACAAGAAAUUUGAUGATT against Gpc6 is lower in z-score: 1.14 for the first, -1.91 for the second.

Going from GCAAAUCAUGACUAUUGUATT against Atat1 to CAUGAUAGCGAUAGCAAUCTT against Olfr507, the z-score rises from 0.00079 to 0.0127.

Going from GCCUGAUUCAGAGUAUAAATT against Col14a1 to CCUACUCAAAUGAAGUUGUTT against Cdk17, the z-score rises from -1.24 to -0.384.

First: GCUCUGGUUGCCAGUUAUGTT against Ddx49
Second: GGGAUUAUAGGGCGCAUUGTT against Olfr685
The z-score of the first is higher: 0.903 for the first, -1.01 for the second.

Compared with GCGACAAAUCAAAAAGGCCTT against Dnajb9, GGCCAACAAUAUAAAAGACTT against Pus3 is lower in z-score: -0.0942 for the first, -0.641 for the second.

Going from GGUCCUGAUGUUGAAGGCATT against Rinl to GCAUCUCUUACUAAGAUUATT against Anxa4, the z-score falls from 0.647 to -0.433.

Going from GGUUUUAUGCAUUAGCUCCTT against Lipf to GCAACCUGUCAUUUUGUGATT against Olfr1134, the z-score falls from 0.502 to -1.74.

Going from GGCUUUUAGCUACCUUGUGTT against AW209491 to CCAGGUGUAACAAAAAAGATT against Dtl, the z-score rises from -0.704 to 1.09.

Going from CCGGGAAAUUCUGUUAGCCTT against Pla2g1b to GGAAAGCUCUCAAUACCUGTT against Olfr633, the z-score rises from -1.95 to -0.688.

Compared with GCUUUGGUUGCUAACCCAATT against Slc45a2, GGCUCAAUUUGGAAAGGACTT against Anxa8 is lower in z-score: 0.407 for the first, -0.586 for the second.

Going from GGAUAUGUCGGAAAAAGCCTT against Cfh to GGCCACAGUAAUGGGAAAUTT against Cga, the z-score falls from 0.271 to -0.208.

First: GGUAAAUGAUCUGAAAAUGTT against Rps6ka6
Second: CGAGCUAUACGGAAAAAAATT against Efcab12
The z-score of the first is higher: -0.46 for the first, -1.03 for the second.

Compared with GCUGAUCCUCUCCCUUCAUTT against Tas2r131, GGCUCUUCUCUCGUCCUUGTT against Nif3l1 is higher in z-score: -0.463 for the first, 0.213 for the second.

Compared with GGAUGAAGACCCAUAUGUGTT against Ap1b1, GCCUCAGUUUGAAAUUGUUTT against Tbrg1 is lower in z-score: -0.287 for the first, -0.695 for the second.

First: CCUGGAUCAGCAAUCCACATT against Lpxn
Second: CGUGUAGCAAUGAGAUAUUTT against Trpc5
The z-score of the first is lower: -0.503 for the first, 0.162 for the second.

Compared with GGGAUUUCUGGAGAAAAUGTT against Csta2, GGAUUCCUGUACAUAUAUUTT against Ube4b is higher in z-score: -0.872 for the first, -0.501 for the second.

Going from GGCAUGAAUACAUCACAGCTT against Vmn1r220 to GGACAUACAAAUCUUCAUUTT against Mta2, the z-score rises from -0.808 to 0.886.

Compared with GGUGAUGCUAAAUUCUGAUTT against Mpc2, “CCUCUCUUUAACAGGUCACTT against 1700034H15Rik” is higher in z-score: -1.92 for the first, 1.35 for the second.

Compared with GCUGUUACUCUUAAACAAATT against Pdhx, GCCUCAGUUAUUUAAUGAATT against Mpp3 is lower in z-score: 0.254 for the first, -0.414 for the second.

Going from GGAUGAAGAAAACUGGCUUTT against Tsx to GGUUGACCCACUGAAAAUUTT against Marveld1, the z-score rises from -0.764 to -0.112.

First: GCACGGCCCUACUUUAUAGTT against Trim33
Second: GGCGUGAAAAUAGGAGAAUTT against Extl2
The z-score of the first is higher: -1.43 for the first, -1.77 for the second.

Compared with GCCGCUACACAUCAAACCATT against Zc3h3, GCUAAUCGAAGUUGAAAUUTT against Soga3 is higher in z-score: -0.336 for the first, -0.316 for the second.

Compared with GGAAAAUGGAGCUGUGCUCTT against Prelid3a, GCUGUUUUAGUAGAGGUAATT against Tsfm is lower in z-score: 0.298 for the first, -0.708 for the second.

Compared with GGGCUGGCUACGAUAAGCUTT against Tes, CCCUUGAAGAUGAAACCAGTT against Smarca5 is lower in z-score: 1.53 for the first, -0.277 for the second.

Compared with GCGGAAAUCUAAUUGCUUGTT against Kat5, GGUGGAUUAAGUCUCAAAATT against Pcdhb22 is higher in z-score: -0.0418 for the first, 0.592 for the second.

First: CCUACUGGAAAAGAUAAUUTT against Stfa1
Second: UACAUUAGUAGAAUGGAGGTT against Mageb3
The z-score of the first is higher: 1.82 for the first, -0.598 for the second.

Going from GGAAGAAACUGAGAAACUGTT against Fam205c to CGGAAAAAUGGAAGUAUAGTT against Mrtfb, the z-score falls from 0.48 to -0.687.
